PubChem BioAssay (Tox21)
Inconclusive results are not listed. Entries that show only a call come without a potency. The source made the active and inactive calls. The call rests on the fitted dose curve.

assay: Nuclear factor erythroid 2-related factor 2/antioxidant responsive element (Nrf2/ARE) small molecule agonists: luciferase reporter gene qHTS assay in human keratinocytes (AID 1919969); conditions: KeratinoSens HaCaT ARE-luciferase, luminescence, 24 h; series mostly up to 92.4 µM; further: nearly all actives have a fitted effect of over 35% in size
Excerpt: National Center for Advancing Translational Sciences [NCATS]
Division of Preclinical Innovation [DPI]
U.S. Environmental Protection Agency [EPA]
National Institutes of Environmental Health Sciences [NIEHS]
National Toxicology Program [NTP]
U.S. Food and Drug Administration [FDA]
Oxidative stress has been implicated in the pathogenesis of a variety of diseases ranging from cancer to neurodegeneration. The antioxidant response element (ARE) signaling pathway plays an important role in the amelioration of oxidative stress. The KeratinoSens (Givaudan, Switzerland) is an in vitro test method which quantifies luciferase induction as a measure of activation of Keap1-Nrf2-antioxidationt/electrophile response element (ARE) dependant pathway in HaCaT human keratinocytes stably transfected with a selectable plasmid. The KeratinoSens assay is a cell-based assay with a reporter cell line to detect potential skin sensitizers by their ability to induce the Nrf2/ARE-response. The activation of the report gene under culture conditions can be detected by ONE-Glo Luciferase Assay System (Promega, Madison, WI). This cell line has been used to screen the Tox21 10K compound library to identify agonists that induce oxidative stress. The cytotoxicity of the Tox21 compound library against the KS-ARE cell line was tested in parallel by measuring the cell viability using CellTiter- Fluor assay system (Promega, Madison, WI) in the same wells.
HaCaT derived cell line KeratinoSens were dispensed at 1,500 cells/5uL/well in 1536-well white wall/solid bottom plates using a Multidrop Combi (ThermoFisher Scientific, Waltham, MA) dispenser. After the assay plates were incubated at 37 C/5% CO2 for 5 h, 23 nL of compounds dissolved in DMSO, positive controls or DMSO only was transferred to the assay plate by a pintool workstation (Kalypsys, San Diego, CA). The plates were incubated at 37 C/5% CO2 for 23 h, followed by addition of 1uL/well of CellTiter-Fluor reagent into the assay plates using a Flying Reagent Dispenser (Aurora Discovery, San Diego, CA) for cell viability readout that measures cytotoxicity. After 1 h incubation at 37 C/5% CO2 the fluorescence intensity was measured using a ViewLux (PerkinElmer, Shelton, CT) plate reader. Then 4uL/well of One-Glo were added using a Flying Reagent Dispenser. After the plates were incubated at room temperature for 30 min, the luminescence intensity in the assay plates was measured using ViewLux plate reader.
Potency means the concentration at half of the fitted maximal effect.

| SMILES | Potency |
| --- | --- |
| CCCCCCC(O)CCCCCCCCCCC(=O)OC (stereo not given) | inactive |
| COCCCN1CCC(NC(=O)c2cc(Cl)c(N)c3c2OCC3)CC1 | inactive |
| Cc1c[nH]c2ccccc12 | inactive |
| Cc1ccc2ccccc2n1 | inactive |
| CC(C)(O)C(=O)c1ccccc1 | inactive |
| O=C(NCCO[N+](=O)[O-])c1cccnc1 | inactive |
| CC(C)=CC(=O)C=C(C)C | inactive |
| C[C@@H]1O[C@@H](O[C@@H]2[C@@H](O)[C@H](OCCc3ccc(O)c(O)c3)O[C@H](CO[C@@H]3O[C@H](CO)[C@@H](O)[C@H](O)[C@H]3O)[C@H]2OC(=O)/C=C/c2ccc(O)c(O)c2)[C@H](O)[C@H](O)[C@H]1O | inactive |
| COc1c(N2CCNC(C)C2)c(F)cc2c(=O)c(C(=O)O)cn(C3CC3)c12 (stereo not given) | inactive |
| CC(C)(C)NSc1nc2ccccc2s1 | 24.8 µM (active) |
| COCCCCCCCCOCCC[Si](C)(O[Si](C)(C)C)O[Si](C)(C)C | inactive |
| CCOc1nc(F)cc2nc(S(=O)(=O)Nc3c(Cl)cccc3C(=O)OC)nn12 | inactive |
| Cc1nc2n(c(=O)c1CCN1CCC(C(=O)c3ccc(F)cc3)CC1)CCS2 | inactive |
| CCCCCCCCC(=O)Cl | inactive |
| CC(C)C(=O)OCC(C)(C)C(O)C(C)C (stereo not given) | inactive |
| CCOC(=O)N1CCC(n2c(=O)[nH]c3cc(Cl)ccc32)CC1 | inactive |
| CC(C)C[C@H](NC(=O)[C@H](CCc1ccccc1)NC(=O)CN1CCOCC1)C(=O)N[C@@H](Cc1ccccc1)C(=O)N[C@@H](CC(C)C)C(=O)[C@@]1(C)CO1 | 0.106 µM (active) |
| CN(C)[C@@H]1C(=O)C(C(=O)NCN2CCCC2)=C(O)[C@@]2(O)C(=O)C3=C(O)c4c(O)cccc4[C@@](C)(O)C3C[C@@H]12 (stereo not given in full) | inactive |
| COCCC(=O)OC | 68.6 µM (active) |
| NS(=O)(=O)c1cc(C(=O)O)cc(N2CCCC2)c1Oc1ccccc1 | inactive |

| SMILES | Potency |
| --- | --- |
| CC(C)=CCC/C(C)=C/CC/C(C)=C/CO | 68.6 µM (active) |
| O=C1CC2(CCCC2)CC(=O)N1 | inactive |
| O=C(CCCN1CCN(c2ccccn2)CC1)c1ccc(F)cc1 | inactive |
| OCCC(O)CO (stereo not given) | inactive |
| CCOC(=O)C(=O)c1csc(NC=O)n1 | inactive |
| CCOc1cc(OCC)c(C(=O)CCC(=O)O)cc1OCC | inactive |
| CCCCCOC(=O)CCC | inactive |
| Cc1oc(-c2ccccc2)nc1CCOc1ccc(C[C@H](Nc2ccccc2C(=O)c2ccccc2)C(=O)O)cc1 | inactive |
| CCc1cccc(C)c1 | inactive |
| COc1cc2nc(Cl)nc(N)c2cc1OC | inactive |
| OC(CCN1CCCCC1)(c1ccccc1)c1ccccc1 | inactive |
| COc1ccccc1Oc1c(NS(=O)(=O)c2ccc(C(C)(C)C)cc2)nc(-c2ncccn2)nc1OCCO | 33.5 µM (active) |
| NC(N)=NC(=O)Cc1c(Cl)cccc1Cl | inactive |
| CNCCc1ccccn1 | inactive |
| CC(=O)[C@H]1CC[C@H]2[C@@H]3C=CC4=CC(=O)CC[C@@]4(C)[C@@H]3CC[C@]12C | inactive |
| Oc1ccccc1C=NCc1ccccc1 | inactive |
| CC(=O)O[C@@H]1C(=O)O[C@@H]2[C@H]1OC(=O)[C@@H]2OC(C)=O | 29.8 µM (active) |
| OC(CCCN1CCCCC1)(c1ccccc1)c1ccccc1 | inactive |
| CCCC(=O)c1cc(O)c(O)cc1O | 4.86 µM (active) |
| O=C(Cn1ccnc1[N+](=O)[O-])NCCO | inactive |
